PostGolgi yeast – growth inhibition of a yeast mutant, post-Golgi transport screen. post-Golgi transport phenotypic cell assay. inhibition, % at 10 µM. 98,000 compounds, 0.9% hits. AID 739;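 also: yeast cells grown in 1536-well plates; yeast grown about 18 h at 30C before absorbance read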
PostGolgi ctrl – inhibits growth of the yeast control strain; efflux-deficient yeast background strain, growth absorbance A615, 16 h; inhibition, % at 10 µM; 98,000 compounds, 5% hits
CYP2C19 act – activators of human cytochrome P450 2C19; 96,000 tested, under 10 active; activation factor at 5 µM; recombinant CYP2C19, luciferin-H EGE luminescence; active compounds read high; 0 = fully inhibited enzyme, 1 = untreated enzyme; AID 1025;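 active = activation factor of at least 2 at 5 µM in the primary screen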
CYP2C9 act – CYP2C9 (human) activation; activation factor at 5 µM; AID 1024; recombinant CYP2C9, luciferin-H conversion, luminescence; active compounds read high; factor 1 = untreated enzyme, 0 = blocked; 96,000 compounds, 1.4% hits; P11712;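 active = activation factor of 2 or more for CYP2C9 at a 5 µM dose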
Target sequence (P11712 whole entry, looked up): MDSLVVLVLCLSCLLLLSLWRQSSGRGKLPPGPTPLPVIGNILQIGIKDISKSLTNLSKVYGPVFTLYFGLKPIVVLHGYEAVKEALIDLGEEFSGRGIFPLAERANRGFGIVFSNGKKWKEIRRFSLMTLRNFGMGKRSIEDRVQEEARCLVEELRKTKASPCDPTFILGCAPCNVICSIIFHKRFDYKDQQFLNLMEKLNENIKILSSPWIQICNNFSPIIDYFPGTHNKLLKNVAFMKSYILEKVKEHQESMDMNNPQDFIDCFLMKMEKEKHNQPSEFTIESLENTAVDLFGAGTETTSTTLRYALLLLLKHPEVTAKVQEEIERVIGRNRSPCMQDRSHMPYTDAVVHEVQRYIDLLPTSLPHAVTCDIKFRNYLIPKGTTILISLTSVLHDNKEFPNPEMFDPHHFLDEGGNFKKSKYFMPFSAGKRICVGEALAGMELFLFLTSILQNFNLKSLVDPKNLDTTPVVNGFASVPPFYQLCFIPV
CYP2C9 inhib – inhibitors of human CYP2C9 | 96,000 compounds, 20% hits | P11712 | CYP2C9 Supersomes, luciferin-H conversion, luminescence | inhibition, % at 5 µM;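 active = blocking of liver enzyme CYP2C9 beyond about 50% at 5 µM, limit read from the data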
CYP2C19 inh – human CYP2C19 inhibition; P33261; inhibition, % at 5 µM; CYP2C19 Supersomes, luciferin-H EGE luminescence, 30 min; 96,000 compounds, 21% hits;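 active = CYP2C19 inhibition above a set limit at 5 µM in the primary screen, cut at about 50% in these data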
Each line names hits and unclear results; the compound was inactive in the other large screens. This is a sample that favours compounds with a hit; in the whole collection about 32% have one here. Rule as the data show it, unless noted: active = inhibition above about 30%; inactive = the rest.

CCOC(=O)C(Cc1c[nH]c2ccccc12)NC(=O)CNC(C)=O (centres undefined)	none
Cc1cc(NC(=O)CSc2nc(C3CC3)nc3sc(C)c(C)c23)no1	CYP2C9 inhib 63
Cc1ccc(Cn2c(NS(=O)(=O)c3ccccc3)nc3ccccc32)cc1	CYP2C9 inhib 64
O=C(Nc1ccc2c(c1)OCO2)C1CCN(Cc2cnn(-c3ccccc3)c2-n2cccc2)CC1	CYP2C9 inhib 69.4
CCN1CCCC1CNC(=O)CCc1nc(-c2ccc(C)cc2)no1 (centres undefined)	none
O=[N+]([O-])c1ccccc1/C=N/Nc1nccnc1Cl	none
CC(=O)Nc1cc(-c2nn(C)c(=O)c3ccccc23)ccc1N1CCCCC1	CYP2C9 inhib 57
CCC(C)NC(=O)C(CCSC)NC(=O)c1ccccc1 (centres undefined)	none
Cn1c(=O)c2c(nc(NC3CCCCC3)n2CC(=O)C23CC4CC(CC(C4)C2)C3)n(C)c1=O	none (no result: CYP2C19 act, CYP2C9 act, CYP2C9 inhib, CYP2C19 inh)
Cn1cnnc1SCCn1c(N2CCCCC2)nc2c1c(=O)[nH]c(=O)n2C	none
O=C(Cn1nnc(-c2ccccc2NC(=O)c2ccccc2)n1)Nc1ccc2c(c1)OCCO2	none
O=[N+]([O-])c1ccc2nc(SCc3ccccc3Cl)sc2c1	none
N#CC1=C(C2CC2)CC(c2ccccc2)C(C#N)=C1N (centres undefined)	CYP2C19 inh 57
COc1ccc(CC(=O)NCc2ccc3c(c2)OCO3)cc1	CYP2C9 inhib 69, CYP2C19 inh 97
Cc1nn(-c2ccc(F)cc2)c2c1cc(C#N)c1nc3ccccc3n12	none
Cc1ccc(NS(=O)(=O)c2ccc(NC(=O)c3ccc(Br)o3)cc2)c(C)c1	CYP2C9 inhib 67
Cc1ccc(C)c(NC(=O)c2nnn(Cc3ccccc3C)c2N)c1	PostGolgi ctrl 33.5
N#CCCn1c(SCC(=O)NCC2CCCO2)nc2ccccc21 (centres undefined)	none
NC(=O)c1c(NC(=O)CSc2nnc(-c3ccco3)n2-c2ccccc2)sc2c1CCC2	CYP2C9 inhib 94.4, CYP2C19 inh 69.4
O=C(CSc1ccccn1)N1CCN(c2ccccc2)CC1	CYP2C19 inh 99
COc1ccccc1CNC(=O)CCCOc1cc(=O)n(C)c2ccccc12	none
CC1CCN(Cc2nc3c(c(=O)n(C)c(=O)n3C)n2CCCc2ccccc2)CC1	none
CCOc1ccc(C(=O)OCc2nnc(-c3cccs3)o2)cc1OC	CYP2C9 inhib 80, CYP2C19 inh 68
Clc1ncc(CN2CCN(Cc3ccccc3)CC2)s1	CYP2C19 inh 74
COc1ccccc1N1CCN(C(=O)C(F)F)CC1	none
Cc1cc(C(=O)NCCCN2CCCC2=O)no1	none
CCOC(=O)C1CCN(C(=O)COc2ccc(Cl)cc2Cl)CC1	CYP2C19 inh 80
COCC(=O)Oc1c(S(=O)(=O)c2ccc(C)cc2)c(C)nn1-c1ccccc1	CYP2C9 inhib 81
COC(=O)c1[nH]c2ccc(F)cc2c1NS(=O)(=O)c1ccc(OC)cc1OC	CYP2C19 inh 56
CS(=O)(=O)N(CC(=O)N1CCCCCC1)c1ccc(Br)cc1	CYP2C19 inh 77
COCCN1C(=O)c2ccccc2C(C(=O)N2CCN(c3ccccn3)CC2)C1c1ccc(F)cc1 (centres undefined)	none (no result: CYP2C19 act, CYP2C9 act, CYP2C9 inhib, CYP2C19 inh)
Cc1nc2sc(C(c3cccc(F)c3)N3CCCC(C)C3)c(O)n2n1 (centres undefined)	none
O=C1CCCc2nc3nc4ccccc4n3cc21	none
CSc1oc(-c2ccco2)nc1S(=O)(=O)c1ccccc1	CYP2C9 act 2.9
COC(=O)c1ccc(CSc2nnc(CNC(=O)c3cccs3)o2)o1	none
Cc1ccc2[nH]c3c(N4CCN(Cc5ccc6c(c5)OCO6)CC4)ncnc3c2c1	CYP2C9 inhib 88.1, CYP2C19 inh 50.0
COC(=O)C1=C(C)NC2=C(C(=O)CC(C)(C)C2)C1c1cn(Cc2ccc(Br)cc2)nc1-c1ccccc1 (centres undefined)	CYP2C9 inhib 71
COc1ccc(NS(=O)(=O)c2ccc(C)c(C(=O)O)c2)cc1	none
CN1C(=O)c2ccccc2Sc2ccc(NC(=O)N3CCCC3)cc21	none
O=C(NNC(=O)c1cc2cc3ccccc3nc2s1)c1cccc(C(F)(F)F)c1	none
COc1ccc(S(=O)(=O)NCCc2c(C)nn(C)c2Oc2ccccc2)cc1	CYP2C19 inh 87
CCN1CCCC1CNC(=O)C(=O)Nc1ccc(OC)cc1 (centres undefined)	PostGolgi ctrl 42
O=C(O)COc1ccc(/C=N/NC(=O)C2CCCN2S(=O)(=O)c2ccc(Cl)cc2)cc1 (centres undefined)	none
COc1cccc(CN(Cc2cccnc2)S(=O)(=O)c2ccc(-n3cnnn3)c(C)c2)c1	CYP2C19 inh 59.7
COc1cc(NC(=S)Nc2ccc(S(=O)(=O)N3CCOCC3)cc2)cc(OC)c1OC	none
O=C(c1ccc2c(=O)n(C3CCCC3)c(=S)[nH]c2c1)N1CCc2ccccc21	PostGolgi yeast 67, PostGolgi ctrl 99
CCOC(=O)Cn1c(N2CCOCC2)nc2c1c(=O)[nH]c(=O)n2C	none
O=CNc1ccc(S(=O)(=O)NCc2ccccc2)cc1	CYP2C19 inh 90
COc1ccc(-n2ccnc2SCC(=O)NCc2ccc3c(c2)OCO3)cc1	CYP2C9 inhib 94, CYP2C19 inh 100
COc1ccc(OCC(O)COc2ccc(OC)cc2)cc1	CYP2C19 inh 88.8
O=C1c2ccccc2C(Nc2ccc(-c3nc4ccccc4[nH]3)cc2)N1Cc1ccco1 (centres undefined)	CYP2C9 inhib 87, CYP2C19 inh 73
O=C(NCc1ccc(F)cc1)c1cnc(-c2ccccn2)nc1C(F)(F)F	none
CC1CC(=O)c2cnc(N3CCOCC3)nc2C1 (centres undefined)	none
Cc1ccc2c(c1)N(CC(=O)NCCc1c[nH]c3ccccc13)C(=O)CO2	CYP2C19 inh 93
O=C(NC1CCCCC1)N1CCN(C(c2ccccc2)c2ccccc2)CC1	none
CC(C)c1nc(SCC(=O)N2CCCc3ccccc32)c2c(=O)n(C)c(=O)n(C)c2n1	PostGolgi ctrl 35.5
O=C(c1ccc2c(c1)OCO2)N(Cc1ccco1)C1(C(=O)NC2CCCCC2)CCCCC1	CYP2C19 inh 58.6
C=CCNC(=O)c1sc(=S)n(-c2ccc(C(=O)OCC)cc2)c1N	CYP2C9 inhib 56
CCCC(=O)c1c(NC(C)C)cc(C)oc1=O	CYP2C9 act 2.2
N#Cc1c(N2CCN(C(=O)c3ccco3)CC2)nc(-c2ccccc2)c2c1CCCC2	PostGolgi yeast 52.0, CYP2C9 inhib 86.1, CYP2C19 inh 87.6
COc1ccc(-n2c(SCC(=O)NCC3CCCO3)nc3ccccc32)cc1 (centres undefined)	CYP2C9 inhib 90, CYP2C19 inh 93
COC(=O)[C@H](C)NC(=O)Nc1cc(Cl)ccc1C	none
Cc1ccccc1-c1nc(CN2CCCC(C(=O)NCc3cccnc3)C2)c(C)o1 (centres undefined)	none
c1ccc2c(c1)NC(CN1CCOCC1)CO2 (centres undefined)	CYP2C19 inh 53
CC1Cc2cc(-c3csc(NC(=O)Cc4ccccc4)n3)ccc2N1S(C)(=O)=O (centres undefined)	CYP2C9 inhib 58
Cc1cc(NC(=O)CSc2nc3ccccc3c(=O)n2C(C)c2ccccc2)no1 (centres undefined)	CYP2C19 inh 82

High-throughput results from PubChem.
